Calls of active or inactive are those of the source.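 How the source made its calls: active means compound whose remaining NAD level is above about 45 nM (limit read from the data); inactive means the rest.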
The compounds below were run against NAD(+) hydrolase SARM1 (Homo sapiens) (UniProt Q6SZW1) (assay: blocking NAD cleavage by SARM1 SAM-TIR – cell lysate, NAD-Glo luminescence (AID 1508614;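 further: higher remaining NAD means stronger inhibition of SARM1 NADase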)). Settings: SAM-TIR HEK293T lysate NADase, at 1 µM, active compounds read high.
Chain of NAD(+) hydrolase SARM1 (Homo sapiens) (Q6SZW1 whole entry, looked up): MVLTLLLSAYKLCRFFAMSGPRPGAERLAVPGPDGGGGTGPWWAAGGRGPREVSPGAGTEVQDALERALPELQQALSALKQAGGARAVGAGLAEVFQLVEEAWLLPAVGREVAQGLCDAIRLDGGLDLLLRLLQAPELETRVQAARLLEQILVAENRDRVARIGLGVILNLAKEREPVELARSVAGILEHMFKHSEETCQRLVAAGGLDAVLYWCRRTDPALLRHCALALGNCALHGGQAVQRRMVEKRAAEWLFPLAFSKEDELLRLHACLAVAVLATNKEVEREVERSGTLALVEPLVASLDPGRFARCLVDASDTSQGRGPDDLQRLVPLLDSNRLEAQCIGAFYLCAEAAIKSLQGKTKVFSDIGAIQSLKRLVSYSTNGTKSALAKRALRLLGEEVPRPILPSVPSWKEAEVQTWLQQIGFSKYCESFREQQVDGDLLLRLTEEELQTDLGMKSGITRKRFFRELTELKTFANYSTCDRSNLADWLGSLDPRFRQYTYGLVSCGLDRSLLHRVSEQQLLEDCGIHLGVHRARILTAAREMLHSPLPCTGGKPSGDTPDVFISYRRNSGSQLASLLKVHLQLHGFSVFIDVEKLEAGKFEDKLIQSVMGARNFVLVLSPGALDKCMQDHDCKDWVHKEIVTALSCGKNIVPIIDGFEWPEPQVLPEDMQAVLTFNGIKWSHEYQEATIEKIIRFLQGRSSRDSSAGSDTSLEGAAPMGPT

| SMILES | remaining NAD |
| --- | --- |
| CN(Cc1cnc2nc(N)nc(N)c2n1)c1ccc(C(=O)NC(CCC(=O)O)C(=O)O)cc1 (stereo not drawn) | 10 nM (inactive) |
| CC(C)(Oc1ccc(C(=O)c2ccc(Cl)cc2)cc1)C(=O)O | 10 nM (inactive) |
| CC(C)(C)NC[C@H](O)COc1ccccc1C1CCCC1 | 10 nM (inactive) |

Reference: PubChem BioAssay
